# Most compounds without a hit are left out; they make up all but 0.51% or so of the library.
# FMDV Renilla: Primary qHTS Assay for Foot and Mouth Disease Virus Antivirals against NCGC Sytravon and CBC Compound Libraries: Renilla Luciferase Signal; FMDV replicon cells, Renilla luciferase signal; 0.32% of 120,000 active; Potency, µM (series often up to 57.5 µM), inactives show at the top dose activity change, negative = inhibition, most hits filed as inhibitors; further: nearly all actives have a fitted effect of over 55% in size
# FMDV FLuc: Primary qHTS Assay for Foot and Mouth Disease Virus Antivirals against NCGC Sytravon and CBC Compound Libraries: Firefly Luciferase Signal | FMDV antiviral cell assay, firefly luciferase signal | Potency, µM (highest dose often 57.5 µM), for inactives: top-dose activity change, negative = inhibition, most hits filed as inhibitors | 0.23% of 120,000 active | AID 1745856, 2022; further: nearly all actives have a fitted effect of over 60% in size
# Active calls of the source: *; ? = inconclusive. The call rests on the fitted dose curve. On the % scale 0 is the no-effect control and ±100 the full control effect; potency means the concentration at half of the fitted maximal effect.
SMILES,FMDV Renilla,FMDV FLuc
Cc1cc(C(=O)Cn2c(Cl)nc3c2c(=O)n(C)c(=O)n3C)c(C)n1Cc1ccc(F)cc1,12%,0%
O=C(N[C@H](CO)c1ccccc1)C1CCC(CNS(=O)(=O)c2ccc(Cl)cc2)CC1 (some centres not stated),12%,-14%
CCn1c(COc2ccccc2Cl)nnc1SCc1cc(=O)c2cc(C(N)=O)ccc2[nH]1,-1%,-6%
COc1ccc(CNC(=O)c2nc(S(=O)(=O)Cc3ccccc3)ncc2Cl)cc1,2%,22µM*
CCN1CCN(c2ncnc3c2cnn3-c2cc(Cl)ccc2C)CC1,-12%,-11%
O=C(Nc1ccc(Br)cc1)c1ccc(F)c(S(=O)(=O)N2CCc3ccccc32)c1,?,11µM*
COc1ccc(N2CCN(C(=O)CCc3c(C)nc4cc(-c5cccc(F)c5)nn4c3C)CC2)cc1,-4%,25µM*
CCCNC(=O)NCc1cccn1Cc1cc(C)ccc1C,53%,15%
CCOC(=O)C(CC(C)C)NC(C)=O (configuration not stated),0%,-10%
Cc1[nH]c2ccccc2c1C(=O)C(C)OC(=O)c1ccc2c(c1)NC(=O)CS2 (configuration not stated),?,35µM*
O=C(Nc1cccnc1)c1ccc(SC(F)(F)F)cc1,-25%,112%
COc1ccc(F)c(CNCCc2c(C)[nH]c3ccc(OC)cc23)c1,8%,-14%
COc1ccc(CCNCc2ccc(Br)cc2)cc1,13µM*,0%
Cc1ccccc1C1CC(=O)N2CN(Cc3ccccc3)CSC2=C1C#N (configuration not stated),24%,16%
Cc1ccc(Cl)cc1-n1ncc2c(=O)n(CC(=O)Nc3ccc(F)cc3Cl)cnc21,2%,-4%
COc1ccc(-c2onc(C)c2C)cc1S(=O)(=O)N(C)Cc1ccco1,?,32µM*
CCOc1ccc2oc(=O)cc(-c3cc4ccccc4o3)c2c1,11%,1%
O=C(CN1C(=O)c2ccccc2S1(=O)=O)c1ccc(F)cc1,13%,11µM*
CCCNc1c(NC(=O)Nc2ccccc2OCC)c(=O)oc2ccccc12,31%,3%
Cc1cccc(Cn2c(NCCCO)nc3c2c(=O)n(C)c(=O)n3C)c1,5%,-7%
CCc1ccc(OCCn2c(C3CC(=O)N(Cc4ccc(F)cc4)C3)nc3ccccc32)cc1 (configuration not stated),?,-2%
Cc1ccc(C)c(-c2csc(Nc3ccc(S(N)(=O)=O)cc3)n2)c1,18µM*,?
Cc1c(C)c2ccc(OCC(=O)C(C)(C)C)c(C)c2oc1=O,30%,117%
Cc1cc(N2CCCC2)nc(Nc2ccc(NC(=O)Nc3ccc(Cl)cc3)cc2)n1,13%,48%
Cc1ccccc1OCCOC(=O)c1ccc2nccnc2c1,-2%,41%
SMILES,FMDV Renilla,FMDV FLuc
O=C(CSc1ncnc2ccccc12)Nc1ccccc1C(=O)Nc1ccc(F)cc1,-18%,43%
Cc1[nH]c2ccccc2c1CC(=O)NCc1cn2ccccc2n1,4%,-5%
COc1cccc(NC(=O)Cn2c(C)cc(=O)n3nc(-c4cccs4)nc23)c1,-2%,1%
COc1ccc(C(=O)Nc2ccc3nc(SCC(=O)N(C)c4ccccc4)sc3c2)cc1,28µM*,?
CCCCCCNc1nc2c(c(=O)n(C)c(=O)n2C)n1CCC,20µM*,?
O=[N+]([O-])c1ccccc1/C=N/Nc1ccc(S(=O)(=O)Nc2cccc(Cl)c2)cc1[N+](=O)[O-],-77%,11µM*
CCN(CCC(=O)OC)C(=O)CCCOc1cccc(C(C)=O)c1,0%,-11%
O=S(=O)(Nc1nc2ccccc2nc1Nc1ccc(F)cc1)c1ccc(F)cc1,3.5µM*,2.5µM*
CCn1c(NCc2ccccc2)nc2c1c(=O)n(C)c(=O)n2C,-5%,-10%
CC1CCCCN1S(=O)(=O)c1ccc(C(=O)Nc2ccc(Cl)c3ncsc23)cc1 (configuration not stated),0%,5%
CCS(=O)(=O)N1CCC(C(=O)N2CCN(c3cc(Cl)ccc3C)CC2)CC1,-25%,-19%
COc1cccc(Oc2coc3cc(OC(=O)c4ccc([N+](=O)[O-])cc4)ccc3c2=O)c1,-7%,0%
C(#CCN1CCOCC1)CC(c1ccccc1)c1ccccc1,10%,11%

# Assay outcomes from PubChem BioAssay.
